Screens (PubChem)
A selection: hits, their analogues and other compounds. The true share with any hit is near 1.2%.
Rv3671c inh – Rv3671c (M. tuberculosis) protease inhibition | P9WHR9 | inhibition, % at 5.96 µM | actives 0.048% (n = 320,000) | AID 2606; in the data active means inhibition above about 38%;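 further: extracellular domain of Rv3671c used as enzyme; 0% = enzyme with DMSO and 100% = no enzyme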
RecA splice inh – blocks M. tuberculosis RecA intein splicing. cell-free RecA intein splicing, fluorescence. inhibition, % (no concentration beside the values). actives 0.75% (n = 290,000). AID 2221; in the data active means inhibition above about 30%;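 further: 0% = vehicle wells and 100% = reference inhibitor control wells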
Mtb UGM inh – Mtb UDP-galactopyranose mutase inhibition | AID 504406 | actives 0.06% (n = 320,000) | P9WIQ1 | inhibition, % at 10 µM | purified UGM, fluorescence polarization probe displacement; in the data active means inhibition above about 10%, passing the limit was not always enough
Mtb bLac sens – beta-lactam sensitization of Mtb H37Rv; M. tuberculosis H37Rv growth with meropenem, percent inhibition; inhibition, % at 25 µM; actives 0.27% (n = 330,000); AID 434955;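 further: growth measured after seven days incubation then overnight dye step; 0% = bacteria only wells and 100% = bacteria with antibiotic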
CCHFV vOTU inh – CCHFV vOTU protease inhibition; Pep-AMC fluorescence; inhibition, % at 11.5 µM; actives 0.55% (n = 370,000); in the data active means inhibition above about 30%; further: 0% = vehicle wells with enzyme and 100% = no enzyme wells
GFP chromophore – counter-screen: blocks GFP chromophore formation. shares compounds with RecA splice inh. cell-free GFP chromophore formation, fluorescence. EC50, µM. actives 83% (n = 2,100)
Active calls of the source: *; · = no result shown. Unless noted, how the calls were made is not given here.

SMILES | Rv3671c inh | RecA splice inh | Mtb UGM inh | Mtb bLac sens | CCHFV vOTU inh | GFP chromophore
O=C(Nc1cccc(C(=O)O)c1)/C(=C\C=C\c1ccccc1)NC(=O)c1ccccc1 | 0 | -5 | 1 | 4 | 13 | ·
CCN(CC)c1ccc2nc3ccccc3[n+](CC)c2c1 | -2 | · | 4 | 99 | · | ·
O=S(=O)(Nc1c(O)ccc2ccccc12)c1ccccc1 | -8 | 93* | 3 | 10 | -1 | 2.2*
CC(C)(C)c1ccc(-n2nc(C#N)c(Cl)cc2=O)cc1 | · | 93* | · | · | 8 | 2.6*
COc1ccc(-c2[nH][nH]c(=O)c2NC(=O)c2ccccn2)cc1 | · | · | · | · | 3 | ·
COc1cc(C(C(=O)NC2CCCCC2)N(CCN2CCOCC2)C(=O)C2COc3ccccc3O2)cc(OC)c1OC (stereo unspecified) | -2 | 47* | 2 | -1 | 0 | >38
CC1=Nc2ccccc2/C1=C\c1nc(-c2ccccc2)oc1O | -24 | 1 | 3 | 53 | 7 | ·
Cc1ccc(-n2nc(C)c3c2OC(N)=C(C#N)C3c2ccc(C)o2)cc1 (stereo unspecified) | -13 | 80* | 0 | -6 | 11 | 17*
COc1ccc(OC)c(C2C(C#N)=C(N)Oc3c2c(C)nn3-c2ccc(C)cc2)c1 (stereo unspecified) | 11 | 44* | 0 | 47 | 6 | 29*
O=C(O)CC1(c2ccccc2)C(=O)c2ccccc2C1=O | 4 | -1 | -1 | 13 | 17 | ·
O=c1[nH]cc(NCCc2ccccc2)c(=O)[nH]1 | -1 | 52* | 2 | -4 | -16 | 5.5*
COC(=O)c1cc2c(c3c4cc(F)ccc4n(S(=O)(=O)c4ccc(C)cc4)c13)C(=O)N(Cc1ccc(N(C)C)cc1)C2 | · | · | · | · | 6 | ·
NNc1n[nH]c(=S)n1N | -13 | 78* | -1 | -1 | 16 | >38
COc1cc(/C=N\NC(=O)c2ccccc2F)ccc1Oc1ccc([N+](=O)[O-])cn1 | 8 | 34* | 2 | 9 | 3 | >38
COc1ccc(C(=O)OCCN2CCN(C3CN(Cc4cn(Cc5cccc(C)c5)nn4)S(=O)(=O)C3)CC2)cc1OC (stereo unspecified) | · | · | · | · | -2 | ·
O=C(Nc1ccccc1)Nc1ccc(O)c2ccccc12 | -48 | 60* | 3 | 7 | · | 3*
Cc1cccc(C)c1NC(=O)c1nc(S(=O)(=O)Cc2ccccc2)ncc1Cl | 6 | 36* | -2 | 14 | 5 | 17*
COc1ccc(N2C(=O)CC(N(CCc3ccccc3)C(=O)/C=C/C(=O)O)C2=O)cc1 (stereo unspecified) | 6 | 1 | 2 | -1 | -9 | >38
CCCOc1cccc(C2C(C(=O)c3cc4ccccc4o3)=C(O)C(=O)N2c2cc(C)on2)c1 (stereo unspecified) | 4 | -8 | 2 | 1 | 18 | ·
Nc1nn2c(-c3ccccc3)cc(=O)[nH]c2c1N=Nc1ccc(Br)cc1 | · | · | · | · | -9 | ·
Cc1ccc(Cn2cc(CN(C(C)(C)C)S(=O)(=O)c3ccc(F)cc3Br)nn2)cc1 | · | · | · | · | 7 | ·
COc1ccc(CN2CCC(CNC(=O)NC(C)C)CC2)cc1 | · | · | · | · | 17 | ·
O=C(CCl)c1ccc2c(c1)CCN2C(=O)C1CCCCC1 | 3 | 80* | 0 | 100 | -8 | >38
C/C(CC(=O)N1CCN(C=O)CC1)=N\NC(=O)c1cccc([N+](=O)[O-])c1 | 3 | 71* | 0 | 3 | 2 | 33*
Cc1ccc([C@@H]2CC=C(C(=O)O)[C@H](c3ccccc3)N2S(=O)(=O)c2ccccc2C)cc1 | 0 | · | · | -2 | 12 | ·
SMILES | Rv3671c inh | RecA splice inh | Mtb UGM inh | Mtb bLac sens | CCHFV vOTU inh | GFP chromophore
CCOC(=O)c1c(NC(=O)C2COc3ccccc3O2)sc2c1CCN(Cc1ccccc1)C2 (stereo unspecified) | -6 | 1 | 3 | 8 | 13 | ·
CCOC(=O)c1csc(NC(=O)C2CCCN(S(=O)(=O)c3cccs3)C2)n1 (stereo unspecified) | · | · | · | · | -1 | ·
COCCOC(=O)C1=C(C)N=C2SCCC(=O)N2C1c1ccc(OC(=O)c2ccco2)cc1 (stereo unspecified) | -4 | 33* | -4 | 11 | 2 | >38
O=C(NCCO)Nc1ccc2nc(-c3ccco3)c(-c3ccco3)nc2c1 | 37 | · | 5 | -2 | · | ·
C[C@@H]1CN(C(=O)OC(C)(C)C)CCN1c1ccc(Br)c(C#N)c1 | · | · | · | · | 8 | ·
CC(C)Nc1nc(Cl)nc(N(C#N)CN2C(=O)c3ccccc3C2=O)n1 | -2 | 2 | 0 | 6 | 24 | ·
